The first experiment addresses T1, ETS1 (UniProt P14921).
T1 sequence: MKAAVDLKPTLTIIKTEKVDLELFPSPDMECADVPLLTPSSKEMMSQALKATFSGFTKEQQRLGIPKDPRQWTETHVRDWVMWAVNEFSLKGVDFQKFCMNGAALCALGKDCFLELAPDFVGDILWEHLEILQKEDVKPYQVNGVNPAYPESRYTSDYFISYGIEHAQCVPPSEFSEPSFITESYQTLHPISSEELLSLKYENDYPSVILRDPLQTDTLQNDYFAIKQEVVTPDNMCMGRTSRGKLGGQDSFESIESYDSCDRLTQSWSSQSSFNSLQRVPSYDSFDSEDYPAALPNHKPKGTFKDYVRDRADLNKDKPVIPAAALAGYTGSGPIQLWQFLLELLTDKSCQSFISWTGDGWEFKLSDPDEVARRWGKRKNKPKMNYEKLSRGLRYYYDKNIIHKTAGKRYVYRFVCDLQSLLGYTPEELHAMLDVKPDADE
Kind of experiment: ETS1 binding intensity (PBM fluorescence) in presence of RUNX1, normalised to ETS1-only experiment (arbitrary fluorescence units); higher = stronger binding. The conditions noted are these: ETS1 concentration 1 nM; RUNX1 concentration 25 nM.
On to CCCGCGACACAAGGCGGATGTGGTACCCTCACTTGT, for which the ETS1 binding intensity came to 5070.

Consider CATACAGGATGCTGGGGTATGTAAAACAAACCACGG, for which the ETS1 binding intensity worked out at 678.

Consider GCTCCTCCCGGATATAAAGCCCCAAACCACGCCACT, for which the ETS1 binding intensity worked out at 1610.

On to CATGGTTGTTATTTCCTCACCACAATATGTGACATT, for which the ETS1 binding intensity was determined as 463.

On to AACTGTCTCTACCCAGGAAGTGGTTTTATTTAAAAG, for which the ETS1 binding intensity came out at 14900.

On to ACAGGAAATGTTAGAGGTTGAGTTAGCGGTTATGAG, for which the ETS1 binding intensity came out at 3640.

Regarding CTCCCACATCCGAAGCGGCGCAACCCACAACAGCCT, the ETS1 binding intensity turned out to be 344.

Turning to GCTGCTTCCGGCCGCTGGTCGCAGGGCTGCGGGACT, the ETS1 binding intensity came to 1000.

Regarding AGTAGGATGGGAGGAAGTGGTTTGTAAGAGGAGGAC, the ETS1 binding intensity came to 2740.

Take GGGGCCTCTGCTACTTCCTAGACCGCAAAATGGAGA: the ETS1 binding intensity turned out to be 1570.

As to CCCACTGATAAGACAGGATGTGGTAAAGAAGCCAGC, the ETS1 binding intensity stood at 22800.

TGAGTCACAGAGACAGGATGTGGTGCAGGGGGTATT: the ETS1 binding intensity was found to be 13500.

Take GTTATTCTCCCCTTCCTGTGGTGTGTTTTGATGGTA: the ETS1 binding intensity was found to be 626.

Regarding GAGCAAACGGAGGCAGGAAGTGGTTATGTAACTTCA, the ETS1 binding intensity turned out to be 12400.

With TGACAGACCCGGAAATAAGAGGAGACCACACACTTG, the ETS1 binding intensity was found to be 2660.

For the sequence GAGGACGCGGAAGTCCTTCTTGCGGGGCGGAGCTAG, the ETS1 binding intensity was 840.

For the sequence GGGCGGAAGTGCGTCACTATGTCCGACCCGCAGTGC, the ETS1 binding intensity worked out at 2050.

As for AGCTGTTTGGTCACAGGATGTGGTTATTAGAATAGG, the ETS1 binding intensity turned out to be 27900.

With GCGAAAAACGCGGAAATGCGGTGGCGGCGGCCCGCT, the ETS1 binding intensity was determined as 1190.

Turning to GAGAGGAGGATGTTGTCAGATACCCACAAATGAGAA, the ETS1 binding intensity worked out at 621.

As for GACCAATGTAAACAAGGATGTGGGTTCTCCGGGCAC, the ETS1 binding intensity came to 2030.

With GGCGCGGGCTGCTTCCGGTCTGCGGGCCTGAGGAGG, the ETS1 binding intensity was 5010.

CAGAGGACAGGATGCCAACCCCAAAACCGCAGCGAC: the ETS1 binding intensity is 6200.

As to CCAGTACCCCACTTCCTGACCAAACCACAAAGGTCA, the ETS1 binding intensity is 2450.

On to AACCAATCGAGCGGAGGAAACCGCGGCGTTAGCGTG, for which the ETS1 binding intensity was 1020.

Regarding GGAGCAAGGATGACAGGATGTGGCTTAGGGGGAGGC, the ETS1 binding intensity was 7820.

For TCCCTAAGTCACATCCTGTGGGCAAAGGCCCTAGCA, the ETS1 binding intensity came out at 935.

TTATTTCCGGTGTTGATCTTTTTAGTGGTACCAGGC: the ETS1 binding intensity was determined as 3640.

Take AGCGGCCGAAGGAAGTGACGTTTGCGGCAGTAAGGC: the ETS1 binding intensity came to 1450.

As for GTGGCGGGGCGGAAGTTCACATGTGTGGTATGTAGA, the ETS1 binding intensity worked out at 5000.

For the sequence CAGCCGACTTCCGGGGTGGGGCTTGCTGCCGCAGAG, the ETS1 binding intensity is 1780.

As to AGGGAGCCCTCCATTTCCTGCCCACATTTGTCACCT, the ETS1 binding intensity came out at 2060.

With ACCATCCTGTAGTCTGTTAAGTGAGCAACCGCATTA, the ETS1 binding intensity amounted to 948.

Consider AGCGGCCTGGGAGGAGGATGTGGTTACGTGGAGACC, for which the ETS1 binding intensity is 15200.

For GAAGGTTGTAGAGGAAGTGGTTTGTTCTTCCTCCTG, the ETS1 binding intensity stood at 4070.

Regarding CCCTGAGCACTTCCCCGTAAGGCTGCGGTGCACGGG, the ETS1 binding intensity was found to be 460.

Take ACAGTCGCACCGGAAGCTGCCCGCGGTGTTGACACA: the ETS1 binding intensity worked out at 11300.

Turning to ATTCCTAGAGAGGAAATGCGGGCTCAGGGTGTCGGC, the ETS1 binding intensity was 1560.

Turning to AAATATAGTGCTAAAGGAAGTGGTTTTCATGCAACT, the ETS1 binding intensity came out at 4140.

For the sequence ACCTCATCCTGCTGTTCTTGTGTGTGGTTGAGCAGT, the ETS1 binding intensity stood at 432.

In another experiment the target is RUNX1 (UniProt Q01196). Put plainly: RUNX1 binding intensity (PBM fluorescence) in presence of ETS1, normalised to RUNX1-only experiment (arbitrary fluorescence units); higher = stronger binding. The conditions noted are these: RUNX1 concentration 2 nM; ETS1 concentration 25 nM. The protocol: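 Cooperative gcPBM on 36-bp genomic probes with neighbouring ETS1 and RUNX1 sites. Recombinant human RUNX1 (2 nM) was incubated alone or with ETS1 (25 nM) and detected with anti-RUNX1 antibody plus Alexa488 secondary. Values are medians over 4 replicate spots; the RUNX1+ETS1 data were normalised to the RUNX1-only data. The probes sit in constant array flanks that are not printed.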
RUNX1, sequence (Q01196 whole entry): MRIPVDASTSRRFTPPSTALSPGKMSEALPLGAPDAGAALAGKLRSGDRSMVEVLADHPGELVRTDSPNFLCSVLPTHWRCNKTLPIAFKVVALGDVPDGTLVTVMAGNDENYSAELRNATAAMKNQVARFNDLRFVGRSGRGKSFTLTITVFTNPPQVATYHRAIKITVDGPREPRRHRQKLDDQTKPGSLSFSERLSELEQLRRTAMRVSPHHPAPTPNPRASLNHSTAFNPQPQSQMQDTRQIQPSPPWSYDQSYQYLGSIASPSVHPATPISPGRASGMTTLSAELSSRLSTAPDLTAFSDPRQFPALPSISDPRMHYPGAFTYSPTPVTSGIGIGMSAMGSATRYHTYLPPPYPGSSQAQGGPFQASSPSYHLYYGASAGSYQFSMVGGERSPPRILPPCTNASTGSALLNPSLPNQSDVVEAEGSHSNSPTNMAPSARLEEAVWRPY
As to CCCGCGACACAAGGCGGATGTGGTACCCTCACTTGT, the RUNX1 binding intensity came to 1200.

Consider CATACAGGATGCTGGGGTATGTAAAACAAACCACGG, for which the RUNX1 binding intensity was 964.

For the sequence GCTCCTCCCGGATATAAAGCCCCAAACCACGCCACT, the RUNX1 binding intensity turned out to be 1410.

As for CATGGTTGTTATTTCCTCACCACAATATGTGACATT, the RUNX1 binding intensity amounted to 1300.

As to AACTGTCTCTACCCAGGAAGTGGTTTTATTTAAAAG, the RUNX1 binding intensity is 2190.

As to ACAGGAAATGTTAGAGGTTGAGTTAGCGGTTATGAG, the RUNX1 binding intensity is 914.

For the sequence CTCCCACATCCGAAGCGGCGCAACCCACAACAGCCT, the RUNX1 binding intensity came out at 1620.

With GCTGCTTCCGGCCGCTGGTCGCAGGGCTGCGGGACT, the RUNX1 binding intensity was found to be 1760.

With AGTAGGATGGGAGGAAGTGGTTTGTAAGAGGAGGAC, the RUNX1 binding intensity stood at 1480.

Consider GGGGCCTCTGCTACTTCCTAGACCGCAAAATGGAGA, for which the RUNX1 binding intensity was 6150.

Consider CCCACTGATAAGACAGGATGTGGTAAAGAAGCCAGC, for which the RUNX1 binding intensity amounted to 6790.

Regarding TGAGTCACAGAGACAGGATGTGGTGCAGGGGGTATT, the RUNX1 binding intensity is 1030.

With GTTATTCTCCCCTTCCTGTGGTGTGTTTTGATGGTA, the RUNX1 binding intensity amounted to 1590.

Consider GAGCAAACGGAGGCAGGAAGTGGTTATGTAACTTCA, for which the RUNX1 binding intensity was 2170.

As for TGACAGACCCGGAAATAAGAGGAGACCACACACTTG, the RUNX1 binding intensity was 1410.

As to GAGGACGCGGAAGTCCTTCTTGCGGGGCGGAGCTAG, the RUNX1 binding intensity came to 890.

For the sequence GGGCGGAAGTGCGTCACTATGTCCGACCCGCAGTGC, the RUNX1 binding intensity was found to be 1010.

Consider AGCTGTTTGGTCACAGGATGTGGTTATTAGAATAGG, for which the RUNX1 binding intensity was 4040.

GCGAAAAACGCGGAAATGCGGTGGCGGCGGCCCGCT: the RUNX1 binding intensity was 1210.

For the sequence GAGAGGAGGATGTTGTCAGATACCCACAAATGAGAA, the RUNX1 binding intensity worked out at 889.

As to GACCAATGTAAACAAGGATGTGGGTTCTCCGGGCAC, the RUNX1 binding intensity came out at 928.

For GGCGCGGGCTGCTTCCGGTCTGCGGGCCTGAGGAGG, the RUNX1 binding intensity amounted to 1770.

With CAGAGGACAGGATGCCAACCCCAAAACCGCAGCGAC, the RUNX1 binding intensity is 9280.

On to CCAGTACCCCACTTCCTGACCAAACCACAAAGGTCA, for which the RUNX1 binding intensity came to 8080.

Turning to AACCAATCGAGCGGAGGAAACCGCGGCGTTAGCGTG, the RUNX1 binding intensity was 840.

For the sequence GGAGCAAGGATGACAGGATGTGGCTTAGGGGGAGGC, the RUNX1 binding intensity was 1000.

TCCCTAAGTCACATCCTGTGGGCAAAGGCCCTAGCA: the RUNX1 binding intensity came to 1570.

As for TTATTTCCGGTGTTGATCTTTTTAGTGGTACCAGGC, the RUNX1 binding intensity was determined as 2990.

Consider AGCGGCCGAAGGAAGTGACGTTTGCGGCAGTAAGGC, for which the RUNX1 binding intensity came out at 1300.

On to GTGGCGGGGCGGAAGTTCACATGTGTGGTATGTAGA, for which the RUNX1 binding intensity stood at 1430.

CAGCCGACTTCCGGGGTGGGGCTTGCTGCCGCAGAG: the RUNX1 binding intensity is 1730.

As to AGGGAGCCCTCCATTTCCTGCCCACATTTGTCACCT, the RUNX1 binding intensity is 2260.

Take ACCATCCTGTAGTCTGTTAAGTGAGCAACCGCATTA: the RUNX1 binding intensity stood at 1900.

In the case of AGCGGCCTGGGAGGAGGATGTGGTTACGTGGAGACC, the RUNX1 binding intensity was 1510.

As for GAAGGTTGTAGAGGAAGTGGTTTGTTCTTCCTCCTG, the RUNX1 binding intensity worked out at 1640.

As to CCCTGAGCACTTCCCCGTAAGGCTGCGGTGCACGGG, the RUNX1 binding intensity was 844.

ACAGTCGCACCGGAAGCTGCCCGCGGTGTTGACACA: the RUNX1 binding intensity is 1360.

ATTCCTAGAGAGGAAATGCGGGCTCAGGGTGTCGGC: the RUNX1 binding intensity came out at 897.

As to AAATATAGTGCTAAAGGAAGTGGTTTTCATGCAACT, the RUNX1 binding intensity stood at 1080.

Regarding ACCTCATCCTGCTGTTCTTGTGTGTGGTTGAGCAGT, the RUNX1 binding intensity amounted to 1340.

Source of the values: the supplement of paper PMC10681739.
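For RUNX1 binding intensity (PBM fluorescence) in presence of ETS1, normalised to RUNX1-only experiment in this document: Full-length recombinant human ETS1 or RUNX1 bound to double-stranded 36-bp genomic probes on microarrays, detected by protein-specific primary antibody and Alexa488 secondary, spot fluorescence as median of four replicate spots.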
